# Results from paper PMC5540273 (PLoS ONE, 2017).
# Values joined by “and” are separate entries in the source; they are usually repeats but may differ in a detail not shown here. Equal entries are not always repeated. Where two headings read alike, the source gives them in different places.
# Assays:
# MST1 = system: T1, MST1; conditions: concentration: 1 μM, replicates: in singlicate, n = 1
# T1 construct: gene STK4
# MST2 = system: T2, MST2; conditions: concentration: 1 μM, replicates: in singlicate; n = 1
# T2 construct: gene STK3
# MST3 = system: T3, MST3; conditions: concentration: 1 μM, replicates: in singlicate, n = 1
# T3 construct: gene STK24
# MST4 = conditions: concentration: 1 μM, replicates: in singlicate, n = 1
# MTOR = conditions: concentration: 1 μM, replicates: in singlicate, n = 1
# MUSK = conditions: concentration: 1 μM, replicates: in singlicate; n = 1
# MYLK2 = conditions: concentration: 1 μM, replicates: in singlicate, n = 1
# MYLK4 = conditions: concentration: 1 μM, replicates: in singlicate, n = 1
# MYLK = conditions: concentration: 1 μM, replicates: in singlicate, n = 1
# MYO3A = conditions: concentration: 1 μM, replicates: in singlicate, n = 1
# 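Further: KINOMEscan kinase panel screen.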
Compound,%Inh (MST1),%Inh (MST2),%Inh (MST3),%Inh (MST4),%Inh (MTOR),%Inh (MUSK),%Inh (MYLK2),%Inh (MYLK4),%Inh (MYLK),%Inh (MYO3A),%Inh (MST1; 1 µM),%Inh (MST3; 1 µM),%Inh (MST4; 1 µM),%Inh (MTOR; 1 µM),%Inh (MYLK2; 1 µM),%Inh (MYLK4; 1 µM),%Inh (MYLK; 1 µM),%Inh (MYO3A; 1 µM)
O=C(c1ccc(-c2cc(-c3c[nH]nc3-c3ccccn3)ccn2)cc1)N1CCOCC1 [GW812171],4%,0%,0%,0%,17%,0%,0%,26%,0%,6%,,,,,,,,
COc1ccc(Nc2nccc(N3CCC(NC(=O)Nc4cc(C)ccc4C)C3)n2)cc1 (stereo not drawn) [GSK1379741],0%,1%,0%,0%,11%,0%,0%,0%,0%,0%,,,,,,,,
Cc1cn2c(=O)cc(N3CCOCC3)nc2n1Cc1cccc(Cl)c1Cl [GSK2334006],14%,0%,0%,0%,37%,27%,32%,9%,8%,0%,,,,,,,,
COc1cc2c(cc1OCCN1CCN(C)CC1)ncc1c3ccc(C#N)cc3[nH]c21,0%,30%,36%,0%,38%,0%,72%,75%,26%,0%,,,,,,,,
Cc1nnc(-c2ccc3occ(-c4ccc(C(C)O)cc4)c3c2)o1 (stereo not drawn),0%,0%,0%,0%,0%,4%,14%,4%,26%,0%,,,,,,,,
c1ccc(-c2n[nH]cc2-c2ccnc3ccccc23)nc1 [GW271431],5%,13%,2%,0%,9%,15%,12%,24%,20%,31%,,,,,,,,
c1ccc(-c2cc(-c3c[nH]nc3-c3ccccn3)ccn2)cc1 [GW576604],0%,0%,0%,0%,10%,0%,3%,0%,6%,18%,,,,,,,,
COc1cc2c(cc1OC[C@@H](O)CO)ncc1c3ccc(C#N)cc3[nH]c21,0%,67%,11%,12%,52%,0%,44%,99%,3%,0%,,,,,,,,
NS(=O)(=O)CCc1cccc(Nc2nccc(-c3c(-c4cccc(NC(=O)c5c(F)cccc5F)c4)nn4ccccc34)n2)c1 [GSK336735],94.9%,74%,13%,0%,8%,40%,0%,0%,14%,26%,,,,,,,,
Cc1cccc(-c2nc(Nc3ccc4ncsc4c3)c3ccccc3n2)n1 [GW867588],18%,0%,0%,16%,0%,0%,0%,0%,0%,0%,,,,,,,,
Cc1c(Cn2c(C)nn3c(=O)cc(N4CCOC(C)C4)nc23)cccc1C(F)(F)F (stereo not drawn) [GSK2344444],0%,0%,2%,0%,28%,0%,8%,1%,0%,7%,,,,,,,,
Cc1cccc(-c2nc(-c3ccc(S(C)(=O)=O)cc3)sc2-c2ccncc2)c1,5%,0%,5%,0%,0%,0%,0%,0%,6%,7%,,,,,,,,
COc1ccc(S(=O)(=O)NC2CCN(c3cc(C)nc(Nc4cccc(C#N)c4)n3)CC2)cc1.O=C(O)C(F)(F)F [GSK1653539],0%,0%,13%,0%,28%,0%,0%,0%,3%,17%,,,,,,,,
O=c1cc(N2CCOCC2)nc2n(Cc3cccc(F)c3)ccn12 [GSK2297430],23%,0%,3%,0%,52%,3%,0%,0%,4%,0%,,,,,,,,
O=C(NCCNc1ccnc(Nc2ccc(F)cc2)n1)c1cc2ccccc2s1 [GSK1379874],0%,0%,0%,0%,8%,0%,0%,0%,15%,0%,,,,,,,,
C[C@@H](Oc1cc(-n2cnc3ccc(NC(=O)NC(C)(C)C)cc32)sc1C(N)=O)c1ccccc1Cl [GSK346294],12%,0%,13%,0%,31%,6%,0%,1%,23%,35%,,,,,,,,
CN1c2ccc(NCc3ccc(F)cc3)cc2-c2c(cnn2C)S1(=O)=O,0%,28%,0%,0%,20%,3%,0%,0%,12%,0%,,,,,,,,

Compound,%Inh (MST1),%Inh (MST2),%Inh (MST3),%Inh (MST4),%Inh (MTOR),%Inh (MUSK),%Inh (MYLK2),%Inh (MYLK4),%Inh (MYLK),%Inh (MYO3A),%Inh (MST1; 1 µM),%Inh (MST3; 1 µM),%Inh (MST4; 1 µM),%Inh (MTOR; 1 µM),%Inh (MYLK2; 1 µM),%Inh (MYLK4; 1 µM),%Inh (MYLK; 1 µM),%Inh (MYO3A; 1 µM)
COCCNC(=O)c1ccc(-c2cc(C(=O)NC3CC3)cc(F)c2C)cc1 [GW868318],17%,24%,3%,38%,0%,28%,1%,5%,29%,5%,,,,,,,,
CCc1ccnc(/C=C/c2n[nH]c3cc(Sc4ccccc4C(=O)NC)ccc23)c1,6%,36%,19%,4%,12%,0%,0%,0%,0%,0%,,,,,,,,
CSc1ccc(-c2cc3ncnc(SCC(=O)O)c3s2)cc1,13%,20%,22%,7%,36%,0%,0%,9%,0%,0%,,,,,,,,
Fc1ccc(-c2ncn(CCCN3CCOCC3)c2-c2ccccn2)cc1 [SB-211742],2%,32%,9%,0%,27%,0%,3%,0%,0%,0%,,,,,,,,
COc1cc(Nc2nccc(N3CCC(NC(=O)c4cccc(NC(C)=O)c4)C3)n2)cc(OC)c1OC (stereo not drawn) [GSK1379754],12%,7%,0%,0%,7%,12%,17%,2%,14%,5%,,,,,,,,
O=c1cc(N2CCOCC2)nc2n(Cc3cccc4ccccc34)ccn12 [GSK2333389],0%,9%,0%,0%,0%,0%,0%,0%,0%,0%,,,,,,,,
CCc1nc(-c2cccc(C)c2)c(-c2ccnc(NCc3ccccc3)c2)s1,4%,0%,4%,0%,12%,12%,0%,0%,0%,0%,,,,,,,,
Cc1ccc(NC(=O)c2ccnc(N3CCN(C)CC3)c2)cc1-c1ccc(C(=O)NCC2CC2)cc1 [GW775604],27%,11%,0%,0%,0%,4%,0%,0%,0%,0%,,,,,,,,
NCC(NC(=O)c1cc(-c2cn[nH]c2)c(-c2ccnc3[nH]ccc23)s1)c1ccccc1.O=C(O)C(F)(F)F.O=C(O)C(F)(F)F (stereo not drawn) [GSK1325775],0%,12%,1%,45%,5%,0%,45%,100%,63%,32%,,,,,,,,
COc1ccc(Nc2ncc(C#N)c(Nc3ccccc3C(N)=O)n2)cc1N1CCN(C)CC1.Cl [GSK1558669],98.3%,51%,95.5%,99.4%,0%,80%,98.2%,98.2%,99.4%,76%,,,,,,,,
CC(C)(C)n1cnc2c(N)ncnc21 [SKF-97359],9%,0%,44%,0%,6%,0%,0%,0%,27%,0%,,,,,,,,
Cc1nnc(-c2ccc(C)c(-c3ccc(C(=O)Nc4ccc(NS(C)(=O)=O)cc4)cc3)c2)o1 [GW702865],6%,0%,0%,0%,28%,0%,0%,8%,3%,23%,,,,,,,,
O=C(Nc1n[nH]c2cc(-c3cccc(F)c3)ccc12)C1CC1 [SB-735464],11%,0%,17%,17%,0%,0%,77%,6%,2%,3%,,,,,,,,
Cl.Oc1cccc(Nc2ccnc3cc(-c4ccncc4)ccc23)c1 [GW494601],0%,0%,13%,0%,4%,0%,24%,0%,95.9%,40%,,,,,,,,
CC(C)(CN)c1nc(-c2ccc(Cl)c(O)c2)c(-c2ccncc2)[nH]1.O=C(O)C(F)(F)F [SB-477794],,0%,,,,0%,,,,,0% and 11%,0% and 1%,11% and 1%,35% and 17%,0% and 5%,0% and 6%,1% and 21%,25% and 59%
O=C1Cc2cc(Nc3nc(NCc4cccc(S(=O)(=O)C(F)(F)F)c4)ncc3C(F)(F)F)ccc2N1,14%,27%,0%,1%,29%,0%,0%,8%,2%,0%,,,,,,,,
